LT uptake inh: qHTS Assay for Anthrax Lethal Toxin Internalization; Cells, anthrax lethal toxin internalization, FRET ratio (460/530); Potency, µM (highest dose often 40 µM), without a hit: top-dose activity change, negative = inhibition, usual class: inhibitors; actives 0.67% (n = 70,000); AID 912, 2007; further: on the % scale 0 is the no-effect control and ±100 the full control effect; nearly all actives have a fitted effect of over 50% in size
AmpC nodet inh: Promiscuous and Specific Inhibitors of AmpC Beta-Lactamase (assay without detergent) | AID 585, 2007 | P00811 | actives 1.8% (n = 71,000) | Potency, µM (series often up to 28.7 µM), inactives show at the top dose activity change, negative = inhibition | AmpC nitrocefin hydrolysis, absorbance 480 nm, no detergent; further: % of control where 0% means no effect
Target sequence (P00811 whole entry, looked up): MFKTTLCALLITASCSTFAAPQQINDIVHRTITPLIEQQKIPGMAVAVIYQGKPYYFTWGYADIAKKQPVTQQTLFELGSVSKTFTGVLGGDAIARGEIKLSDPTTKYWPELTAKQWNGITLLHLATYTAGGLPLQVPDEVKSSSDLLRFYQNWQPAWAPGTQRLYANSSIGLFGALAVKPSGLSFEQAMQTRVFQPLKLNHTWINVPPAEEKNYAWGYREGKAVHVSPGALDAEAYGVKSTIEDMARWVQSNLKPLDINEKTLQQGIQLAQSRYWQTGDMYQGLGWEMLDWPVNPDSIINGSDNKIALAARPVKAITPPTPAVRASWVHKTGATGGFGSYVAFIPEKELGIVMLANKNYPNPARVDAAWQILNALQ
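AmpC in 20 mM phosphate buffer pH 7.0 was preincubated 15 min at room temperature with compounds. Nitrocefin (800 uM stock) was then added and hydrolysis followed at 480 nm every 20 s for 4 min.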
AmpC det inh: Promiscuous and Specific Inhibitors of AmpC Beta-Lactamase (assay with detergent); purified AmpC, nitrocefin hydrolysis with detergent; Potency, µM (doses to about 28.7 µM), for the others: at the highest dose activity change, negative = inhibition; actives 0.09% (n = 71,000); AID 584, 2007; active means well fitted curve in the direction sought with a large enough effect; inconclusive means small, poorly fitted or top-dose-only effect; further: on the % scale 0 is the no-effect control and ±100 the full control effect
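E. coli AmpC (5.3 nM) in 20 mM phosphate pH 7.0 with 0.01% Triton X-100, preincubated 15 min RT with compound; nitrocefin (2 uL of 800 uM stock) hydrolysis followed by 480 nm absorbance every 20 s over 4 min.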
Prx2 Sm inh: Schistosoma Mansoni Peroxiredoxins (Prx2); Schistosoma mansoni peroxiredoxin 2 (Prx2); S. mansoni Prx2 activity coupled to TGR/GSH (TGR is thioredoxin glutathione reductase), NADPH fluorescence loss, qHTS; Potency, µM; actives 0.07% (n = 65,000)
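Prx2 activity was followed as the loss of NADPH fluorescence (ex 365/em 450 nm), read every 30 sec for 8 min after H2O2 start. The enzyme mix (50 nM Prx2, 25 nM TGR, GSH, NADPH; pH 7.4 phosphate buffer) was incubated with compound for 15 min at room temperature first.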
Numbers without * were called inactive; ? = inconclusive; · = not tested or not shown; [ ] = remark or other dose. The list is not random: actives were taken first. Their share in the collection is about 2.6%. Unless noted, the call rests on the fitted dose curve. Potency means the concentration at half of the fitted maximal effect.

SMILES | LT uptake inh | AmpC nodet inh | AmpC det inh | Prx2 Sm inh
CN1CCc2c(cc(O)c(O)c2Cl)[C@H](c2cccc(Cl)c2)C1 | 1% | 3% | -2% | >57
CSc1ccccc1NC(=O)c1ccncc1 | -2% | 5% | 1% | >57
COc1ccc(OC)c(NC(=O)c2nnn(Cc3ccc(Br)cc3F)c2N)c1 | ? | 3.2µM*[single pt active] | 13% | ?
CCCN(CCC)CCNC(=O)CS(=O)Cc1nc(-c2ccc(C)cc2)oc1C (configuration not stated) | 11% | 25% | -3% | >57
Cc1cc(NC(=O)c2cc(-c3ccccn3)nc3ccccc23)no1 | ? | 18% | -5% | >57
CCCn1c(Nc2nc3ccccc3n2C)nc2ccccc21 | 6.3µM* | -13% | -4% | >57
COc1ccc(NC(=O)c2cc(CC(C)C)on2)cc1OC | -5% | 4µM*[single pt active] | 12% | >57
CC[C@@H](C)[C@H](NC(=O)OC(C)(C)C)c1nnc(S(=O)(=O)Cc2cc(C)ccc2C)o1 | ? | ? | ? | >57
CCOC(=O)N1CCc2c(sc(NC(=O)c3ccc(Cl)s3)c2C(N)=O)C1 | 5µM* | -2% | 16% | >57
O=C(Cn1c(-c2ccccc2)noc1=O)Nc1ccc(S(=O)(=O)N2CCOCC2)cc1 | -5% | 19% | -8% | >57
Cc1ccc(NC(=O)CSc2nnc(Cn3c(=O)sc4ccccc43)n2C)cc1 | -9% | 23% | 14% | >57
Cc1ccc(NC(=O)CSc2nnc(Cn3c(=O)sc4ccccc43)n2C)cc1Cl | 5% | 4µM*[single pt active] | 8% | >57
CC(C)Cc1cc(C(=O)Nc2ccc3c(c2)OCO3)no1 | ? | 4µM*[single pt active] | 13% | >57
COc1ccc(N2CSC3=C(C#N)C(c4cc(OC)ccc4OC)CC(=O)N3C2)c(OC)c1 (configuration not stated) | ? | 41% | 1% | >57
O=C(NCCN1CCOCC1)c1ccc(CS(=O)(=O)c2ccc(Br)cc2)o1 | -3% | 31% | -1% | >57
O=C1c2c(O)cc(O)cc2O[C@@H](c2ccc(O)c(O)c2)[C@H]1O | 2% | -13% | 18% | >57
O=C(O)[C@@H]1CCCN[C@H]1C(=O)O | -2% | -1% | -2% | >57
O=C(COc1ccc(Cl)cc1)NCc1nnc(SCC(=O)Nc2ccccc2)o1 | -3% | 30% | -4% | >57
CC1CCN(CCCNC(=O)c2cc3c(=O)n(C)c4ccccc4c3n2C)CC1 | 6.3µM* | 20% | 12% | >57
Cc1ccc2c(CC(=O)Nc3sccc3C(N)=O)coc2c1 | -12% | 13µM*[single pt active] | -2% | >57
COc1cc2c(O)c3c(c(-c4ccc5c(c4)OCO5)c2cc1OC)C(=O)OC3 | 0.02µM* | 6% | 4% | >57
COc1ccccc1-c1cc(C(F)(F)F)nc(S(=O)(=O)CCCC(=O)N2CCOCC2)n1 | 1.6µM* | 83% | -2% | >57
Oc1c(Cl)c(Cl)c(Cl)c(Cl)c1Cl (tested in a mixture with another compound) | -19%[8 µM] | -11%[5.75 µM] | -5%[5.75 µM] | >57
N[C@@H](CP(=O)(O)O)C(=O)O | -12%[8 µM] | -2%[5.75 µM] | -5%[5.75 µM] | >57
Cc1cc(C(=O)N[C@H](c2ccccc2)[C@@]2(C)C[C@@H]2[C@@H](C)C(=O)Nc2ccc3ccccc3c2)n(C)n1 | 10µM* | 69% | -3% | >57
SMILES | LT uptake inh | AmpC nodet inh | AmpC det inh | Prx2 Sm inh
O=C(Nc1ccccc1-c1nc2ccccc2o1)c1ccc2c(c1)OCCO2 | -17% | -21% | 5% | >57
C=CC1=C[C@@H](O)C2OC2C12OCCCO2 (some centres not stated) | 10%[1.6 µM] | · | · | ·
CCC(C)NC(=O)c1ccc(CS(=O)(=O)c2ccc(OC)cc2)o1 (configuration not stated) | -7% | 4µM*[single pt active] | 12% | >57
Cc1cccc(NC(=O)NCCN2C(=O)C3C4C=CC(C4)C3C2=O)c1 (configuration not stated) | -8% | 4µM*[single pt active] | 11% | >57
ClP(Cl)(Cl)(Cl)Cl | -1% | -6% | 9% | ·
O=C(NCc1cccnc1)c1cnn2ccccc12 | 0% | 4µM* | 14% | >57
O=C(Nc1ccc(F)cc1F)N1CCN(C/C=C/c2ccccc2)CC1 | -16% | 4µM*[single pt active] | 11% | >57
CCCc1cc(C(=O)Nc2cccnc2)no1 | -13% | 4µM*[single pt active] | 11% | >57
CC1(C)[C@@H]2CC[C@]1(C)CN(CCC[N+](C)(C)C)C2 | 10%[8 µM] | -6%[5.75 µM] | -3%[5.75 µM] | >57
Cc1ccc(-n2nc(C)c3c(-c4cccs4)c(C#N)c(N)nc32)cc1 | ? | -10% | 3% | >57
O=C(C[C@H](c1ccccc1)c1c(O)c2ccccc2oc1=O)c1ccccc1 | 8%[8 µM] | -1%[5.75 µM] | -3%[5.75 µM] | >57
Cc1noc(NS(=O)(=O)c2ccc(NC(=O)COc3ccc(Cl)cc3Cl)cc2)c1C | ? | 6.3µM* | 12% | ·
CCCn1c(C)c(C(=O)c2ccc3ccccc3c2)c2ccccc21 | 13µM* | 19% | -5% | >26
O=C1c2ccccc2C(Nc2ccccc2F)N1c1cccnc1 (configuration not stated) | 0% | 4µM*[single pt active] | 13% | >57
COc1cccc(-c2ccc3ncnc(N(C)Cc4ccco4)c3c2)c1 | ? | 6.3µM* | 10µM* | >57
O=C(CSc1nc(-c2ccccc2)cs1)Nc1nccs1 | 2% | 10µM* | -3% | >57
CCSc1ccc2c(c1)N(CCCN1CCN(C)CC1)c1ccccc1S2 | 15%[3.58 µM] | 57%[12.8 µM] | -3%[12.8 µM] | >57
COc1ccc(S(=O)(=O)Cc2ccc(C(=O)NC3CCCC3)o2)cc1 | -9% | 4µM*[single pt active] | 15% | >57
Cc1cc(C)n(-c2ccc(C(=O)OCC(=O)NCc3ccco3)cc2)n1 | 6% | 32% | -1% | >57
CN1CCN(CCCN2c3ccccc3Sc3ccc(Cl)cc32)CC1 | 25µM* | 61%[12.8 µM] | -2%[12.8 µM] | >57
Cn1c(C(=O)N2CCN(c3ccc(Cl)cc3)CC2)cc2c(=O)n(C)c3ccccc3c21 | -25% | 4µM*[single pt active] | 10% | >57
O=C(Cn1c(=O)oc2cc(S(=O)(=O)N3CCCCCC3)ccc21)NC1CCCCC1 | -16% | 4µM*[single pt active] | 11% | >57
CCC/C=C(\CCC)C(NS(=O)(=O)c1ccc(C(F)(F)F)cc1)c1ccccc1 (configuration not stated) | -28% | -9% | 10% | >57
CCN1C(=O)c2cccc3cccc1c23 | ? | -3% | -1% | 3.9*
CCNC(C)(C)[C@@H](SS)c1ccc(Br)cc1 | -15%[8 µM] | -5%[5.75 µM] | -1%[5.75 µM] | >57
O=C1C2=C(Nc3ccccc3SC2c2ccco2)c2ccccc21 (configuration not stated) | ? | 0.4µM* | 7% | ·
CCOC(=O)C1CCCN(c2c(Nc3cccc(C)c3)c(=O)c2=O)C1 (configuration not stated) | 1% | 4µM*[single pt active] | 12% | ·

Compound activity: PubChem, National Center for Advancing Translational Sciences (NCATS)
